# This is part of a sample that, as a whole, favours compounds with a hit. Of some 79,000 tested, about 15% had one in any assay. Values without a mark were called inactive. Activity calls are given as the source filed them. Cut-off read from the data, not from the text of the source: active = growth inhibition above about 70%; inactive = the rest.
# Legend:
# [1] = NCI Yeast Anticancer Drug Screen. Data for the rad50 strain (AID 155);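 note: 0% = growth of vehicle-only cultures of the same strain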; conditions: S. cerevisiae rad50 strain growth inhibition, hits give high values
# In short: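 DNA repair mutant yeast, compound exposure, growth read-out; inhibition is taken relative to vehicle.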
# [2] = NCI Yeast Anticancer Drug Screen. Data for the mec2-1 strain (AID 157); conditions: S. cerevisiae mec2-1 strain, hits give high values
# In short: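 Cells of the genetically defined mec2-1 yeast strain are incubated with test compound. Inhibition of growth is calculated against vehicle-treated controls.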
# [3] = NCI Yeast Anticancer Drug Screen. Data for the sgs1 mgt1 strain (AID 161);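 note: 0% = growth of cultures given vehicle only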; conditions: S. cerevisiae sgs1 mgt1 strain, hits give high values
# In short: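 Test agents were incubated with a DNA-repair-mutant yeast strain. Growth was then read and compared against vehicle-treated controls.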
# [4] = NCI Yeast Anticancer Drug Screen. Data for the cln2 rad14 strain (AID 165);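 note: 0% = growth equal to vehicle treated cultures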; conditions: S. cerevisiae cln2 rad14 strain, hits give high values
# In short: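 The screen exposed genetically defined yeast (cln2 rad14) to test compounds and scored growth inhibition relative to vehicle-treated controls.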
# [5] = NCI Yeast Anticancer Drug Screen. Data for the bub3 strain (AID 167); conditions: S. cerevisiae bub3 mutant strain, hits give high values
# In short: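 In this screen, a yeast mutant lacking normal mitotic checkpoint function is challenged with compound. Relative growth versus vehicle gives the inhibition value.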
# [6] = NCI Yeast Anticancer Drug Screen. Data for the mlh1 rad18 strain (AID 175); conditions: S. cerevisiae mlh1 rad18 strain growth inhibition, hits give high values
# In short: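 Compound-treated yeast growth, normalised to vehicle controls. Strain bears defined DNA repair mutations.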
# [7] = at 5.0 µM (retest, dose inferred, filed as 0.5)
# [8] = at 50.0 µM (retest, dose inferred, filed as 5.0)
Structure (SMILES),"growth inhibition [1, 7]","growth inhibition [1, 8]",growth inhibition ([1]; at 50.0 µM),"growth inhibition [2, 7]","growth inhibition [2, 8]",growth inhibition ([2]; at 50.0 µM),"growth inhibition [3, 7]","growth inhibition [3, 8]",growth inhibition ([3]; at 50.0 µM),"growth inhibition [4, 7]","growth inhibition [4, 8]",growth inhibition ([4]; at 50.0 µM),"growth inhibition [5, 7]","growth inhibition [5, 8]",growth inhibition ([5]; at 50.0 µM),"growth inhibition [6, 7]","growth inhibition [6, 8]",growth inhibition ([6]; at 50.0 µM)
CC(=O)CC1CCC(=O)/C=C/C(=O)OC(CC(C)=O)CCC(=O)/C=C/C(=O)O1 (stereo not given),20%,38%,16.3%,14%,47%,-13.5%,11%,42%,-6.3%,5%,27%,23.1%,9%,82% (active),-17.1%,17%,56%,-81.7%
O=C(O)CSc1ccc(N=C=S)cc1,-5%,96% (active),-8.1%,3%,91% (active),8.15%,9%,93% (active),-2.75%,-9%,69%,4.8%,-27%,95% (active),0.55%,37%,98% (active),-2.35%
Cc1ccc2nn(-c3ccc(O)cc3)nc2c1,11%,45%,50.3%,16%,42%,22.6%,7%,38%,27%,6%,39%,29.3%,28%,69%,74.5% (active),12%,50%,74.2% (active)
O=C(Nc1ccc(Cl)cc1)Nc1nnc2nc(C(C(=O)c3ccc(F)cc3)c3nc4nnc(NC(=O)Nc5ccc(Cl)cc5)n4[nH]c3=O)c(=O)[nH]n12,-11%,32%,99.5% (active),-19%,56%,99.5% (active),4%,33%,99.5% (active),-38%,36%,99.2% (active),-26%,48%,99% (active),-10%,64%,99.5% (active)
Cc1cc(Cl)n2c(nc3ccccc32)c1C#N,13%,90% (active),98.2% (active),23%,97% (active),98.5% (active),16%,94% (active),99% (active),2%,89% (active),96.8% (active),18%,92% (active),98% (active),28%,94% (active),98.3% (active)
CN(CCC1CCCCC1)CCC1CCCCC1,21%,89% (active),97.9% (active),9%,72% (active),80.3% (active),35%,97% (active),97.2% (active),14%,73% (active),77.6% (active),30%,97% (active),96.5% (active),11%,89% (active),93.6% (active)
Oc1c(Cl)ccc2cccnc12,97% (active),98% (active),92% (active),98% (active),99% (active),93.8% (active),91% (active),80% (active),94.1% (active),98% (active),97% (active),92.5% (active),99% (active),99% (active),92.8% (active),95% (active),98% (active),91.7% (active)
Nc1cc(F)c(F)cc1Sc1cc(F)c(F)cc1N,39%,95% (active),99.2% (active),31%,99% (active),99.2% (active),52%,98% (active),99.2% (active),41%,98% (active),89.9% (active),29%,98% (active),99.5% (active),54%,97% (active),99.2% (active)
CC(C(=O)N1C(=O)N(C(=O)C(C)C(O)c2ccccc2)C(c2ccccc2)C1c1ccccc1)C(O)c1ccccc1 (stereo not given),3%,91% (active),89.2% (active),-10%,92% (active),91.5% (active),-9%,91% (active),91.9% (active),29%,89% (active),90.1% (active),-18%,96% (active),88.2% (active),23%,91% (active),91.3% (active)
CCCCCCCCCCCC(=O)OCCOP(=O)(OCC)OCC,-1%,91% (active),87.2% (active),2%,98% (active),20.9%,4%,99% (active),96.5% (active),-4%,97% (active),74.7% (active),-1%,97% (active),-9.15%,-1%,98% (active),79.2% (active)

# — PubChem BioAssay (NCI)
